About 83,000 compounds went through this panel and 20% of them were active in at least one assay; those are over-represented in the sample as a whole.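 Growth was measured after 48 h exposure to one concentration of compound in 96-well plates. Values under 10 count as active.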 A number with no mark means an inactive call. The source made the active and inactive calls.
tested on: SN12C renal; assay: NCI-60 one-dose screen, 48 h (100 = growth as untreated, 0 = no growth, -100 = all killed); conditions: 10 µM unless noted

SMILES	growth [%]
Oc1ccccc1/C=N/Nc1nc(N/N=C/c2ccccc2O)nc(N2CCOCC2)n1	27.2
IP(CCCSc1n(Cc2ccc3ccccc3c2)c(-c2ccccc2)c(-c2ccccc2)[n+]1Cc1ccc2ccccc2c1)(c1ccccc1)(c1ccccc1)c1ccccc1	57
Cn1cc(-c2nnc(N)nc2-c2cn(C)c3ccc(F)cc23)c2cc(F)ccc21	89.2
N/C(=N\OC(=O)CSc1nc2ccccc2s1)c1ccc(Cl)cc1	102

tested on: UO-31 renal; assay: as above; conditions: 10 µM unless noted

SMILES	growth
NS(=O)(=O)c1ccc(Nc2nc(N/N=C/c3ccc(F)cc3)nc(Nc3ccccc3)n2)cc1	66.2%
COc1ccc(-c2cc(-c3ccc(Cl)cc3)nc3nc(N)nn23)cc1	81%
COc1ccc(Cn2cc3c(c2-c2cc(OC)c(OC)c(OC)c2)CCCc2cnoc2-3)cc1	30.7%
CN(c1ccc(F)cc1)S(=O)(=O)c1ccc(-c2cnc(C3CC3)o2)cc1	44.5%
COC[C@]12CC[C@@H](C)[C@H](C)[C@H]1C1=CC[C@@H]3[C@@]4(C)CCCNC(C)(C)[C@@H]4CC[C@@]3(C)[C@]1(C)CC2	60.2%
C=C(C)[C@@H]1CC[C@]2(C(=O)ON)CC[C@]3(C)[C@H](CC[C@@H]4[C@@]5(C)C/C(=C/c6ccc(Br)cc6)C(=O)C(C)(C)[C@@H]5CC[C@]43C)[C@@H]12	63.7%
CN(c1ccc(Br)cc1)S(=O)(=O)c1ccc(-c2cnc(C3CC3)o2)cc1	44.4%
CCCCCCNC(=O)Oc1ccc(/C(=C(\C)c2ccc(Cl)cc2)c2ccc(OCCN(C)C)cc2)cc1	43.6%
C=C(C)[C@@H]1CC[C@]2(COS(C)(=O)=O)CC[C@]3(C)[C@H](CC[C@@H]4[C@@]5(C)CCCNC(C)(C)[C@@H]5CC[C@]43C)[C@@H]12	81.5%
O=C(NNc1nc2cc(F)ccc2n2cncc12)c1cnccn1	11.7%
CN1CCN(c2ccc3c(C(N)=O)c(NC(=O)c4ccc(C(C)(C)C)cc4)sc3c2)CC1	97.5%
NC(=O)C(=Cc1ccc(Cl)cc1)C(N)=O	57.6%
CCN1C(=O)N(CC)C2SC(N/N=C/C=C/c3ccccc3OC)=NC21 (configuration not stated)	40.2%
CC(=O)C1=NN(c2ccc(Cl)cc2)C(=O)CN1C	93%
CCOC(=O)c1c(NCC(=O)Nc2ccc(Br)cc2)sc2c1CCCC2	54.3%
CN1CCN(c2ccc3c(c2)nc(NNC(=O)c2ccncn2)c2cccn23)CC1	13%
CCOc1c(C#N)c(Nc2ccc(S(N)(=O)=O)cc2)c(C#N)c2nnc(C)n12	78.4%
O=c1[nH]c(CNc2ccc(NCc3c(-c4ccccc4)no[n+]3[O-])cc2)nc2c1cnn2-c1ccccc1	55.9%
C#CCOc1ccc(C(Nc2ccc(Cl)cc2)c2nnnn2C2CCCCC2)cc1 (configuration not stated)	64.9%

SMILES	growth
COc1cc(/C=N/Nc2ccnc3cc(Cl)ccc23)cc(OC)c1O	-96.4% (active)
COc1cc(C(=O)C[n+]2ccc3ccccc3c2)cc(OC)c1OC	94.2%
Cc1ccc(NC(=O)c2ccc(CN3CCN(C)CC3)c(I)c2)cc1Oc1ccc(-c2[nH]nc3ncnc(N)c23)cc1	75.8%
COc1ccc(Cn2cc3c(c2-c2ccccc2)CCCc2cnoc2-3)cc1	57.1%
N#Cc1c(NC(=O)c2ccc(F)c(Cl)c2)sc2c1CCC(=O)C2	-99% (active)
c1ccc(-c2c(-c3ccccc3)[n+](Cc3ccc4ccccc4c3)c(-c3ccccc3)n2Cc2ccc3ccccc3c2)cc1	-95.2% (active)
CCOC(=O)C1=C(C)N=C2Sc3ccccc3N2C1c1ccccc1 (configuration not stated)	64.7%
CCn1c2ccc(/C=N/NS(=O)(=O)CCN(C)C)cc2c2cc(/C=N/NS(=O)(=O)CCN(C)C)ccc21	88%
Cn1cc2c(c1)-c1c(sc3nc(-c4ccc(NC(=O)Nc5cc(C(C)(C)C)on5)cc4)cn13)CC2	18.2%
CCOC(=O)c1c(NC(=O)c2ccc(C(C)(C)C)cc2)sc2cc(OCCN3CCCCC3)ccc12	74.5%
COc1ccccc1/C=C/C=N/NC1=NC2C(S1)N(C)C(=O)N2c1ccccc1 (configuration not stated)	35.9%
CC1(C)CC[C@]2(C(=O)O)CC[C@]3(C)C(=CCC4[C@@]5(C)C[C@@H](O)[C@@H]6OC(c7cccc([N+](=O)[O-])c7)OC[C@@]6(C)C5CC[C@]43C)C2C1 (some centres not stated)	59.9%
CN(C)c1ncc(/C=C2\SC(=S)N(Cc3ccccc3Cl)C2=O)s1	47.7%
O=C(/C=C1\C=CN(CCCCO)c2ccccc21)n1ccc2ccccc21	74.3%
C#C[C@]1(O)CC[C@H]2[C@@H]3CC=C4c5sc(Nc6nc(C)cc(OC)n6)nc5CC[C@]4(C)[C@H]3CC[C@@]21C	-1.87% (active)
Oc1ccccc1/C=N/Nc1nc(N/N=C/c2ccccc2O)nc(N2CCOCC2)n1	19.8%
IP(CCCSc1n(Cc2ccc3ccccc3c2)c(-c2ccccc2)c(-c2ccccc2)[n+]1Cc1ccc2ccccc2c1)(c1ccccc1)(c1ccccc1)c1ccccc1	70.1%
Cn1cc(-c2nnc(N)nc2-c2cn(C)c3ccc(F)cc23)c2cc(F)ccc21	82.6%
N/C(=N\OC(=O)CSc1nc2ccccc2s1)c1ccc(Cl)cc1	76.6%

From PubChem BioAssay (NCI)
